Structures are written as SMILES. About 5,700 (2.6%) of roughly 220,000 compounds were called active. Where a call stands in place of a potency, no number is given. Not shown: some 18% with an inconclusive outcome. The call rests on the fitted dose curve; in most records, active means well fitted inhibition curve with a large enough effect; inconclusive means small, poorly fitted or top-dose-only effect; inactive means no such curve, though single readings can be large or run the other way. Many of the other results were omitted from the sample, so actives are more common in it than they were.
Potency means the concentration at half of the fitted maximal effect.

Chain of Lysine-specific demethylase 5B (Homo sapiens) (Q9UGL1 whole entry, looked up): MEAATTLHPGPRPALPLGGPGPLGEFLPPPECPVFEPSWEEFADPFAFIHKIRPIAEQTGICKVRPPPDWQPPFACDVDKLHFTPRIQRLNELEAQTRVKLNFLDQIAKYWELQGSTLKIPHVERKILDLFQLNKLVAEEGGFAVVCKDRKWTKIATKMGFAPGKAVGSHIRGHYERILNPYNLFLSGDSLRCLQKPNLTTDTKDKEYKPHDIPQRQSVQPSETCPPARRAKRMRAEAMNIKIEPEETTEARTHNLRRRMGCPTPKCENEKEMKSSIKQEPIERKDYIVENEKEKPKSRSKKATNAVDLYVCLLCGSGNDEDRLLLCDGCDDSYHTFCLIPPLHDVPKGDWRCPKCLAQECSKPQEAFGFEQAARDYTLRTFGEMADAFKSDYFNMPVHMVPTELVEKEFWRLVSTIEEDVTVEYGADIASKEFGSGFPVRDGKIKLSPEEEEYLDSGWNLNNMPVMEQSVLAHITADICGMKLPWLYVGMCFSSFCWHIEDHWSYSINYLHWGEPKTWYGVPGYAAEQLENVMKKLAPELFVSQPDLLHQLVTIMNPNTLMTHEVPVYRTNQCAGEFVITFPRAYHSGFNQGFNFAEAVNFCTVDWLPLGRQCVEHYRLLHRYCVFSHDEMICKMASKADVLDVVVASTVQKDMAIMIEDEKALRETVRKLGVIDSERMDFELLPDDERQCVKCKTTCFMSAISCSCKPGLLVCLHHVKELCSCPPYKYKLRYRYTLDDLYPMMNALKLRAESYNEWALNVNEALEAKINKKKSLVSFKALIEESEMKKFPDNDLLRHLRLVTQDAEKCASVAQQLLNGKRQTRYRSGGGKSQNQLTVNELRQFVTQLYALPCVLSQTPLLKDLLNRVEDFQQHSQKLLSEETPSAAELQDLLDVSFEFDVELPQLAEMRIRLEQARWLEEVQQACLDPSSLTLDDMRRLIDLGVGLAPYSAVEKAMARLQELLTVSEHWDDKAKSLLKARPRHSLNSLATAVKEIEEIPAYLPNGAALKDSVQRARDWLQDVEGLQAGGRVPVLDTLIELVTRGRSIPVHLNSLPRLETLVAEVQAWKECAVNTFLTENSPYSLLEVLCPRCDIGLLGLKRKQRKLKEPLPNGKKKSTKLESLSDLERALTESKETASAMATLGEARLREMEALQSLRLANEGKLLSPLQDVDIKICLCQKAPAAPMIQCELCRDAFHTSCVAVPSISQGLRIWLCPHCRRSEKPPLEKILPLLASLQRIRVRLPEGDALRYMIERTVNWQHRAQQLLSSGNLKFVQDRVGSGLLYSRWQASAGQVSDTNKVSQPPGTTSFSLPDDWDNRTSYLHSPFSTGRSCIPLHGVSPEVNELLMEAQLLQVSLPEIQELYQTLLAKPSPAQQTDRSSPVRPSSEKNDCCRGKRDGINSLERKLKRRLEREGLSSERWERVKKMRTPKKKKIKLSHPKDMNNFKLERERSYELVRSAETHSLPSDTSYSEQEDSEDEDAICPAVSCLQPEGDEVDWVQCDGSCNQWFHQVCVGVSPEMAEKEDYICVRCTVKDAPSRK

In the assay the target is Lysine-specific demethylase 5B (Homo sapiens) (UniProt Q9UGL1). The assay can be described thus: Primary screen for KDM5B Histone Demethylases FDH-coupled qHTS. Further: nearly all actives have a fitted effect of over 70% in size. The note with it: FDH-coupled NADH fluorescence (FDH is formaldehyde dehydrogenase); series mostly up to 57.7 µM. In short, it runs like this:
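Compound dilutions met 200 nM (final) KDM5BΔAP for 10 min at room temperature before substrate addition. The substrate mix held 12.5 µM H3K4me3 with cofactors 25 µM α-ketoglutarate and 50 µM Fe²⁺. NADH signal gain over 30 min defined activity.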
Background: Quantitative high-throughput screening tests each substance at several concentrations.
With `COc1ccc(OC)c(C2C3=C(CC(C)(C)CC3=O)Nc3nc(-c4cccc(C)c4)nn32)c1` (centres undefined), the Potency result is “inactive”.

As for `Cc1ccc(N2CCC(NC(=O)c3ccc4[nH]ccc4c3)C2=O)cc1C` (centres undefined), the Potency is 31.6 µM (active).

Take `COc1ncccc1Nc1ncc(-c2ccccc2)c2c1OCC2`: the Potency entry is “inactive”.

Consider `O=C(NC1CCN(c2nc3ncccc3o2)CC1)c1ccc(F)cc1`, for which the Potency was 35.5 µM (active).

As to `Clc1ccc2[nH]c3c(c2c1)CCCC3`, the Potency entry is “inactive”.

Turning to `Cn1c(CN2CCOCC2)nnc1C1CCN(c2ncccc2C#N)CC1`, the Potency is 31.6 µM (active).

As to `CCCOCCCNC(=O)c1c(C)noc1-c1cc(OC)c(OC)c(OC)c1`, the Potency was 28.2 µM (active).

For the compound `COc1cc(/C=C(\C#N)C(=O)C(C)(C)C)ccc1OCc1c(Cl)cccc1Cl`, the Potency result was “inactive”.

In the case of `O=C(c1ccccc1F)N1CCC2(CC1)C(=O)NN=C2C1CC1`, the Potency result is “inactive”.

In the case of `CCc1cccc(-n2c(SCc3nc4ccccc4o3)nnc2N2CCOCC2)c1`, the Potency result was “inactive”.

As for `COCC(=O)Nc1ccc2c(c1)CN(Cc1ccccc1F)C(=O)C(C)O2` (centres undefined), the Potency entry was “inactive”.

Take `O=C1NCCN(Cc2ccccc2)C1CC(=O)N1CCN(c2ccccc2)CC1` (centres undefined): the Potency is 20 µM (active).

Consider `Cc1cc(Cl)ccc1-c1ccc(CN)cc1`, for which the Potency entry is “inactive”.

As for `O=[N+]([O-])c1cccc(-c2noc([C@@H]3C[C@@H](O)CN3Cc3cccc(OC(F)(F)F)c3)n2)c1`, the Potency entry was “inactive”.

In the case of `COCCCNS(=O)(=O)c1cccc(S(=O)(=O)c2cccc(S(=O)(=O)NCCCOC)c2)c1`, the Potency entry was “inactive”.

Turning to `CCNC(=O)Nc1ccc(S(=O)(=O)Nc2cnc(C)nc2C)cc1`, the Potency result was “inactive”.

For `CCCNC(=O)C(NC(=O)c1cccc(OC)c1)C1CCN(C(=O)c2ccccc2F)CC1` (centres undefined), the Potency result is “inactive”.

For the compound `COc1ccccc1CC(=O)N1CCc2c(nc3cc(-c4ccccc4Cl)[nH]n3c2=O)C1`, the Potency result is “inactive”.

For `CNC(=O)[C@@H]1CN(Cc2cccc(OC)c2)C[C@H]1CO`, the Potency result was “inactive”.

On to `CCOc1cccc2cc(-c3cc(=O)oc4cc(OC(=O)N5CCOCC5)ccc34)c(=O)oc12`, for which the Potency result is “inactive”.

Turning to `CCOc1cccc(CC(=O)N2CCc3c([nH]c4ccccc34)C2c2ccc(F)cc2)c1OCC` (centres undefined), the Potency entry is “inactive”.

On to `O=C(NC1CCCN(c2cc(-c3ccc(Cl)cc3)[nH]n2)C1)c1ccncc1` (centres undefined), for which the Potency result was “inactive”.

`Cc1ccc(-c2nnc3ccc(-c4ccoc4)nn23)nc1`: the Potency was 31.6 µM (active).

`CNC(=O)[C@@H]1CN(C(=O)Cc2cccnc2)C[C@H]1COC`: the Potency entry was “inactive”.

As to `Cn1cc(-c2cc3n(n2)CCC(=O)N3CC(=O)NC2CCCCC2)c2ccccc21`, the Potency result was “inactive”.

Regarding `CC(C)C(=O)Nc1ccc2oc(-c3cccc(Cl)c3)nc2c1`, the Potency entry is “inactive”.

With `CCCCCCCCNS(=O)(=O)/C=C/c1cc(C)ccc1CNC(=O)OC(C)(C)C`, the Potency result was “inactive”.

For the compound `Cc1cccc(C(=O)N2CCN(S(=O)(=O)N3CCCCC3)CC2)c1`, the Potency entry is “inactive”.

`COc1ccc(CN2CCc3nc(C(=O)N4CCOCC4)oc3CC2)cc1OC`: the Potency entry was “inactive”.

The record behind these values is PubChem BioAssay AID1347165 (National Center for Advancing Translational Sciences (NCATS), 2019).
